In the library only some 2% were active in any assay of this set; here they are far more common.
PrP 5UTR inh: inhibition of PrP 5' UTR reporter expression; inhibition, % (test concentration not listed); actives 0.35% (n = 340,000); cell-based PrP 5' UTR mRNA reporter, plate reader; in the data active = inhibition above about 52%; note: 0 = median of the neutral control wells
PfHsp40 rescue: rescue of yeast from PfHsp40 toxicity, primary screen, S. cerevisiae, ATP luminescence. S. cerevisiae expressing PfHsp40, growth rescue. actives 0.68% (n = 340,000). AID 504582, 2011. growth rescue, % at 12.5 µM; in the data active = growth rescue above about 28%, passing the limit was not always enough;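 note: yeast W303a lacking pdr1 and pdr3 grown in galactose medium; growth measured after three days at 30 °C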
CCHFV vOTU inh: CCHFV vOTU protease inhibitors, primary screen, biochemical, Pep-AMC substrate, fluorescence. Crimean-Congo hemorrhagic fever virus L polyprotein viral ovarian tumor (vOTU) protease …. inhibition, % at 11.5 µM. actives 0.55% (n = 370,000); in the data active = inhibition above about 30%; note: 0% = vehicle wells with enzyme and 100% = no enzyme wells
Yp Topo-I inh: Yersinia pestis topoisomerase I inhibitors, primary screen, biochemical, cleavage product accumulation, plate reader, single point | Y. pestis Topo-I cleavage product accumulation | activity, % at 10 µM | actives 0.064% (n = 360,000) | AID 504884, 2011; in the data active = activity above about 50%, passing the limit was not always enough
PrPC TRFRET: inhibitors of human cell surface prion protein PrPC, primary screen, cell-based, TR-FRET; inhibition, % at 13.8 µM; Major prion protein (Homo sapiens), P04156; TR-FRET read-out; AID 720596, 2013; actives 0.43% (n = 370,000); in the data active = inhibition above about 24%; note: 0% = median of the test wells and 100% = reference compound wells
BJeLR lethal: MLPCN primary cell-based screen for lethality selective to Ras in HRASV12 cells | BJeLR (HRASV12) viability, CellTiter-Glo ATP luminescence, 48 h | inhibition, % (concentration not given with the values) | actives 0.17% (n = 300,000); in the data active = inhibition above about 50%
PrPC TRFRET cf: confirmation of inhibitors of cell surface human prion protein, confirmation, cell-based, TR-FRET | AID 743200, 2013 | cell surface PrPC level | inhibition, % at 13.8 µM | actives 65% (n = 1,500) | shares compounds with PrPC TRFRET; in the data active = inhibition above about 25%
LD9 cytotox: cytotoxicity in LD9 cells, cytotoxicity control for cell surface PrPc inhibitor project, cell-based, luminescence, high throughput; AID 743201, 2013; shares compounds with PrPC TRFRET; inhibition, % at 13.8 µM; luminescence viability; actives 29% (n = 1,500); in the data active = inhibition above about 9.5%
* marks the source's active call; other numbers are inactive results; . = no result shown; ! = a repeat was not active.

SMILES	PrP 5UTR inh	PfHsp40 rescue	CCHFV vOTU inh	Yp Topo-I inh	PrPC TRFRET	BJeLR lethal	PrPC TRFRET cf	LD9 cytotox
Cn1ccnc1C(=O)c1cc(SCC(=O)NC2CC2)nc2ccccc12	-7.9	-0.5	6.5	-7.7	-3.2	-3.2	.	.
CCOc1ccc(C2C(C(=O)c3ccc(C)o3)=C(O)C(=O)N2c2nc(C)c(C(=O)OC)s2)cc1 (stereo not given)	-0.1	0.0	15.0	33.6	0.9	-1.6	.	.
CCOC(=O)CSc1nc(C(C)C)nc2ccccc12	-14.9	-0.5	-0.3	17.3	110.3*	-21.9	122.8*	-1.4
CCOC(=O)CSc1nc(COc2ccccc2)nc2ccccc12	-3.9	-0.8	11.4	8.5	59.2*	-4.5	60.5*	8.1
N#Cc1c([N+](=O)[O-])cc([N+](=O)[O-])cc1S(=O)(=O)Cc1ccccc1	-29.7	16.6	21.9	-9.5	41.9*	.	84.4*	98.1*
COC(=O)C[C@H]1CC[C@@H]2[C@@H](COc3ccc(NC(=O)Nc4cccc(C)c4)cc3C(=O)N2C)O1	.	.	-5.0	.	-2.6	.	.	.
COc1cccc(-c2cc3c(=O)n(-c4ccccc4)c(=S)[nH]c3s2)c1	-45.3	5.2	9.0	3.0	30.6*	-2.4	67.3*	-0.7
CCOC(=O)c1csc(NC(=O)C2CCCN(S(=O)(=O)c3cccs3)C2)n1 (stereo not given)	.	.	-0.8	.	8.0	.	.	.
O=C1NCCN1CCN1CCC(c2cn(-c3ccc(F)cc3)c3ccc(Cl)cc23)CC1	.	.	0.4	.	-11.0	.	.	.
CC(C)OC(=O)CSc1nc(Cc2cccs2)nc2ccccc12	-5.3	1.8	-0.3	28.2	37.5*	-0.7	23.4	-3.3
Cc1nn(-c2ccccc2)c2sc(C(=O)NCC3CCCO3)cc12 (stereo not given)	.	.	-8.5	.	-3.9	.	.	.
Cc1nc2ccc(C(=O)N3CCN(C(=O)OCc4ccccc4)CC3)cc2n1C1CCCC1	.	.	4.8	.	-1.1	.	.	.
C[C@@H]1CN(c2ccc(N3CCNC[C@@H]3C)cc2C#N)CCN1Cc1ccccc1	.	.	-9.7	.	-4.7	.	.	.
Cc1ccc(-c2c(CC(=O)O)c(C)nc3sc4c(c23)CCCC4)cc1	-17.5	5.2	-0.9	19.2	36.4*	-0.3	44.0*	-4.1
Cc1c(C(=O)Nc2ccc(-c3nnc4n3CCCCC4)cc2)oc2ccc(Br)cc12	-13.9	-0.4	-7.3	38.6	40.2*	6.2	48.9*	6.5
CCC1NC(=O)c2cc(S(N)(=O)=O)c(Cl)cc2N1 (stereo not given)	-3.5	-0.7	-10.9	0.4	3.4	.	.	.
CC(C)C[C@H](NC(=O)c1[nH]cnc1C(=O)N[C@H](C)c1ccccc1)C(=O)OC(C)(C)C	-9.4	9.0	23.8	31.0	26.5*	3.8	23.9	-1.7
CO[C@H]([C@H](C)/C=C/N(C)C=O)[C@@H](C)C(=O)CC[C@H](C)[C@H](O)[C@H](C)[C@H]1OC(=O)/C=C/C(C)=C/C[C@H](O)C[C@@H]2C=CC[C@@H](C[C@H](OC)[C@@H](C)[C@@H](OC)C[C@@H](OC)[C@@H]1C)O2	.	.	.	.	47.8*	.	39.0*	26.4*
Cc1sc2ncnc(SCC(=O)N3CCCC3=O)c2c1C	-14.9	-0.4	8.0	12.4	26.8*	1.6	40.2*	-3.0
CCOC(=O)C1CCN(C(=O)c2ccc(C)o2)CC1	-26.4	-1.9	-17.4	0.4	-1.7	.	.	.
COC(=O)[C@]12C[C@H](CC(=O)N3CCN(C(=O)c4ccco4)CC3)C(=O)N(Cc3ccco3)C1=C[C@H](C(C)C)O[C@@H]2C1CC1	.	.	20.1	.	3.1	.	.	.
N#CC(C#N)=C1C=CC=CN1/C(=C\c1ccco1)C(=O)c1ccccc1	-18.6	-0.2	-13.6	-4.9	73.6*	.	67.0*	78.5*
O=C(NCc1ccco1)c1cccc(NC(=O)c2ccccc2)c1	-22.7	-0.6	-1.1	7.2	27.5*	-2.7	28.5*	8.8
CCCCNc1c(-c2ccc(OC)c(SC3CCCCC3)c2)nc2ccc(C)cn12	-11.5	0.0	-38.5	-13.7	38.4*!	.	50.1*	53.3*
COc1cccc2sc(Nc3nc(-c4ccncc4)cs3)nc12	1.6	0.3	9.8	-7.2	27.9*	27.2	17.9	26.5*
SMILES	PrP 5UTR inh	PfHsp40 rescue	CCHFV vOTU inh	Yp Topo-I inh	PrPC TRFRET	BJeLR lethal	PrPC TRFRET cf	LD9 cytotox
COc1ccc(C(=O)c2ccc(Cl)cc2)cc1	-19.6	-1.2	6.9	4.0	6.5	2.2	.	.
O=C(C1=C(O)C(=O)N(CCN2CCOCC2)C1c1cccc(F)c1)c1cc2ccccc2o1 (stereo not given)	-14.6	1.5	-5.1	13.7	42.3*	-7.0	70.0*	-4.3
NC(N)=NS(=O)(=O)c1ccc(NC(=S)NC(=O)c2ccc3c(c2)OCO3)cc1	-35.8	-1.4	-9.4	1.6	47.1*	2.5	55.5*	-8.5
CC1(Cc2ccc(OC(F)(F)F)cc2)C(=O)Nc2ccc(S(=O)(=O)NC3CCCCC3)cc21 (stereo not given)	.	.	27.7	9.5	35.6*	.	30.4*	10.8*
COc1ccc2c(c1)[C@]1(C(=O)N2C)C2=C(CCCC2=O)Oc2cc(C)oc(=O)c21	.	.	-0.6	.	2.1	.	.	.
CC1CC1C(=O)Nc1nc(-c2cccs2)c(-c2cccs2)s1 (stereo not given)	-14.6	1.6	8.6	-18.2	25.4*	-4.7	12.3	-2.8
COc1ccc(-c2nnc(SCC(=O)NCc3cccs3)n2C)cc1	-25.4	-1.9	-3.6	-1.7	1.7	-4.5	.	.
CC(C)(C)c1nc(SCC(=O)NNC(=O)c2ccccc2)c2ccccc2n1	-0.6	-1.1	0.7	9.1	44.8*	-6.2	67.0*	-10.6
O=C(c1ccc(COc2ccccc2Cl)o1)N1CCN(Cc2ccc3c(c2)OCO3)CC1	-23.8	-0.9	13.4	37.0	5.8	0.0	.	.
NC(=O)COC(=O)CSc1cccc2cccc(Cl)c12	-14.9	-0.9	-17.5	7.6	39.5*	3.0	51.7*	0.7
NC(c1csc(Nc2ccc(C(=O)NCCO)cc2)n1)C1CCCCC1 (stereo not given)	.	.	5.9	-3.3	0.8	.	.	.
COCCNC(=O)CSc1cc(-c2ccccc2)c2ccc(OC)cc2n1	7.5	-0.2	-11.4	-2.8	32.5*	1.0	37.0*	-5.8
Cc1ccc([C@@H]2C[C@H]3[C@@H](CN2S(=O)(=O)c2ccc(C)cc2)C(=O)C[C@@H](c2ccccc2)N3S(=O)(=O)c2ccc(C)cc2)cc1	.	.	1.9	16.9	6.6	.	.	.
CCCOc1ccc(N2C(=O)CC(N3CCOCC3)C2=O)cc1 (stereo not given)	-1.2	1.6	-7.4	3.5	-0.6	-3.8	.	.
